These results are taken from the supplement of paper PMC10849652.

Targets with a hit are over-represented here; the source holds about 8,800 in all. About 0.5% of all pairs of compound and target were hits.

Sequence of UniProt Q16576 (Q16576 whole entry, looked up): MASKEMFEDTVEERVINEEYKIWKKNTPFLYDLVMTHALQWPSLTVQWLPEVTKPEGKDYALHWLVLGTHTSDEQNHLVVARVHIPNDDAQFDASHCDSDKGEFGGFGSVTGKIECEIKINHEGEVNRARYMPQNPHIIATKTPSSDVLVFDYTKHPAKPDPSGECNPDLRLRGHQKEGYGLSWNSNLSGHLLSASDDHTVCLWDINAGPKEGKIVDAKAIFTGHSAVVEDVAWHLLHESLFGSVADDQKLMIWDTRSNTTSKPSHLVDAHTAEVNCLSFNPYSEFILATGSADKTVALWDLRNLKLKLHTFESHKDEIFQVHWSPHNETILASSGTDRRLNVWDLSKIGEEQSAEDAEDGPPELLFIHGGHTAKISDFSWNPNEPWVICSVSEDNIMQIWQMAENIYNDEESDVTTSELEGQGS
Sequence of UniProt Q9HBH5 (Q9HBH5 whole entry, looked up): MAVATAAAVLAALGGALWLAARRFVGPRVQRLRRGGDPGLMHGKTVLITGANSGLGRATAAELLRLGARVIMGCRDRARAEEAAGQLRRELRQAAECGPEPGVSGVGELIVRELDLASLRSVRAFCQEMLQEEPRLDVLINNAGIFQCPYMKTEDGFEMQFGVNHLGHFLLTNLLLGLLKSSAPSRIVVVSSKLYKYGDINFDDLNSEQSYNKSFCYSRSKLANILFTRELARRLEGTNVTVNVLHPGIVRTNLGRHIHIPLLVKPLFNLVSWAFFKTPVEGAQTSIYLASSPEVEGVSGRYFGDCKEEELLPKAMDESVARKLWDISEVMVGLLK
Sequence of UniProt P47736 (P47736 whole entry, looked up): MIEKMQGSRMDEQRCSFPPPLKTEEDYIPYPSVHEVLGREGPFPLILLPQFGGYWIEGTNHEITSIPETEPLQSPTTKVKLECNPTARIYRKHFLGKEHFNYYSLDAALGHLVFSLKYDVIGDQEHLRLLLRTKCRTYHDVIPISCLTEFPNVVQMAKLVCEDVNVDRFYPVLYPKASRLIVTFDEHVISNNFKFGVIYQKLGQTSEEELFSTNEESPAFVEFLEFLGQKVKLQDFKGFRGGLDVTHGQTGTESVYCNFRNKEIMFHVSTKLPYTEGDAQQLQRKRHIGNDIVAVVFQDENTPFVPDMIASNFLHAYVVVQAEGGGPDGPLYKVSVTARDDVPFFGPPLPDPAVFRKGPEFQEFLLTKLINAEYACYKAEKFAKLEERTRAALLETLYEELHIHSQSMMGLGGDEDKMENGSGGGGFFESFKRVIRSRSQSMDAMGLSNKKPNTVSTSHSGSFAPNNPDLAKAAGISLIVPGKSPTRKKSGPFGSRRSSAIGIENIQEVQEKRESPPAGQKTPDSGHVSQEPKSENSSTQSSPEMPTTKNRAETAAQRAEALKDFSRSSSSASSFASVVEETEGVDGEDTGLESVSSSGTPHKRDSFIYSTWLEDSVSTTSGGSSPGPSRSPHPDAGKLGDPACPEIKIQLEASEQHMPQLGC
Sequence of UniProt Q05823 (Q05823 whole entry, looked up): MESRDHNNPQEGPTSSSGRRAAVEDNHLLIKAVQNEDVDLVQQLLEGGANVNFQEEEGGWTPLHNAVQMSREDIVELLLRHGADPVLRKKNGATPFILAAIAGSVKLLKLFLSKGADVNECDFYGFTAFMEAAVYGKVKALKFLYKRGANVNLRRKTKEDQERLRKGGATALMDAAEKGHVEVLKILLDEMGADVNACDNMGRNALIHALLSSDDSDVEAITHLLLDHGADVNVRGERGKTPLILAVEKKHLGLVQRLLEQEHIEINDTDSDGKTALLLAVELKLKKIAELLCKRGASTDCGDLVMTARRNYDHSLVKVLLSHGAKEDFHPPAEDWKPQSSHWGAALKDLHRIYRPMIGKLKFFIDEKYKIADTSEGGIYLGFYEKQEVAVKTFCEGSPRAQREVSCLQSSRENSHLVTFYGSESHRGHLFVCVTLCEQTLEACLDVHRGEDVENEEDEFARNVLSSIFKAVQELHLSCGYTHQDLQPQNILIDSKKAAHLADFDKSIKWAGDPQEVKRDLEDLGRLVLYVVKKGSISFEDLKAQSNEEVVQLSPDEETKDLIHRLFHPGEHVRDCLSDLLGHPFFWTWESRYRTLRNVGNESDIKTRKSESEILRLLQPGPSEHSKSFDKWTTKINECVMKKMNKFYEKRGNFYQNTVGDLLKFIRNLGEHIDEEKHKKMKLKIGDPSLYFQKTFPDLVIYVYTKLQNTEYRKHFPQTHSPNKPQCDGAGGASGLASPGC
Sequence of UniProt P38159 (P38159 whole entry, looked up): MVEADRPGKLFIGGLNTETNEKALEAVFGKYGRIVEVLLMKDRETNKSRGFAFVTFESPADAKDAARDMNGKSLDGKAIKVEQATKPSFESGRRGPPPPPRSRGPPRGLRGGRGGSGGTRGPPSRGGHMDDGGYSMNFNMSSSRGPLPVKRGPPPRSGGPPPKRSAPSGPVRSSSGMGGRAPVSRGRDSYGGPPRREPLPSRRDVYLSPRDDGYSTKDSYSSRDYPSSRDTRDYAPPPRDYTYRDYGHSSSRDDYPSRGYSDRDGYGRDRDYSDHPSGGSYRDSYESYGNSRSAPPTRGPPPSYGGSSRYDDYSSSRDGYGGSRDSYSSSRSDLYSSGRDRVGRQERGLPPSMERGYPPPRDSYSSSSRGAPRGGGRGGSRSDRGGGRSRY
Sequence of UniProt Q5HYI8 (Q5HYI8 whole entry, looked up): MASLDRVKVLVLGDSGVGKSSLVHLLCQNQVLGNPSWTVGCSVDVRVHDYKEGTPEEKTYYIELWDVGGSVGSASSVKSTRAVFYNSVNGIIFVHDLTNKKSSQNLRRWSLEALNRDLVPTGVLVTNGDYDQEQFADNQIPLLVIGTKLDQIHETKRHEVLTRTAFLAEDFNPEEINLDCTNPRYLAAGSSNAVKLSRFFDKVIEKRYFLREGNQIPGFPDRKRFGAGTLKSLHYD
Sequence of UniProt Q6UVJ0 (Q6UVJ0 whole entry, looked up): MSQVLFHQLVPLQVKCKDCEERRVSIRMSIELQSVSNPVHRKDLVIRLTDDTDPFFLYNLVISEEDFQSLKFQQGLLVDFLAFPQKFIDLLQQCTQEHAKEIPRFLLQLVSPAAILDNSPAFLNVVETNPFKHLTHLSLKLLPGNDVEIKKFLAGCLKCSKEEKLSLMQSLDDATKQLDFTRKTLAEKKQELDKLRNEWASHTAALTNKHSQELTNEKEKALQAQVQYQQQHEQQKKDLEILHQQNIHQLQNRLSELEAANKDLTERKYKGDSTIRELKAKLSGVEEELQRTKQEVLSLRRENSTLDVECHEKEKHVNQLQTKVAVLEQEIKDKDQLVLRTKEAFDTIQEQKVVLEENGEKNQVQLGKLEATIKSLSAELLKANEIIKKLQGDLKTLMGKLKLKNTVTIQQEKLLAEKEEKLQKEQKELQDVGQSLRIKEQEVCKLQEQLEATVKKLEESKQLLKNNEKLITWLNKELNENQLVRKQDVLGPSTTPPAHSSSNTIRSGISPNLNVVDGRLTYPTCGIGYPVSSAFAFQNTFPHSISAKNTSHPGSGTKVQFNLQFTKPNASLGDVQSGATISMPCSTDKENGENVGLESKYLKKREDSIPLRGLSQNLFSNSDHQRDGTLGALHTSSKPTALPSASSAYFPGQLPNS
Sequence of UniProt O15541 (O15541 whole entry, looked up): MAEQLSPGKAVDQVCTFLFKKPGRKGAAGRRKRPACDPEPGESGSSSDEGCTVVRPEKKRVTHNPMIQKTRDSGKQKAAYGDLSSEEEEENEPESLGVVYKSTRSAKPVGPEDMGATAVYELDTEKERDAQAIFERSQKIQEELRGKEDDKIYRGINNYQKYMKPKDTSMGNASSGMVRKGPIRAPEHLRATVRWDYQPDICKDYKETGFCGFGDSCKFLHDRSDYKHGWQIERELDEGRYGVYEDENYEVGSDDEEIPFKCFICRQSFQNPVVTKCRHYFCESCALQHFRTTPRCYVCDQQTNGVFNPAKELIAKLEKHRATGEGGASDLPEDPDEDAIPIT
Sequence of UniProt Q9H1K0 (Q9H1K0 whole entry, looked up): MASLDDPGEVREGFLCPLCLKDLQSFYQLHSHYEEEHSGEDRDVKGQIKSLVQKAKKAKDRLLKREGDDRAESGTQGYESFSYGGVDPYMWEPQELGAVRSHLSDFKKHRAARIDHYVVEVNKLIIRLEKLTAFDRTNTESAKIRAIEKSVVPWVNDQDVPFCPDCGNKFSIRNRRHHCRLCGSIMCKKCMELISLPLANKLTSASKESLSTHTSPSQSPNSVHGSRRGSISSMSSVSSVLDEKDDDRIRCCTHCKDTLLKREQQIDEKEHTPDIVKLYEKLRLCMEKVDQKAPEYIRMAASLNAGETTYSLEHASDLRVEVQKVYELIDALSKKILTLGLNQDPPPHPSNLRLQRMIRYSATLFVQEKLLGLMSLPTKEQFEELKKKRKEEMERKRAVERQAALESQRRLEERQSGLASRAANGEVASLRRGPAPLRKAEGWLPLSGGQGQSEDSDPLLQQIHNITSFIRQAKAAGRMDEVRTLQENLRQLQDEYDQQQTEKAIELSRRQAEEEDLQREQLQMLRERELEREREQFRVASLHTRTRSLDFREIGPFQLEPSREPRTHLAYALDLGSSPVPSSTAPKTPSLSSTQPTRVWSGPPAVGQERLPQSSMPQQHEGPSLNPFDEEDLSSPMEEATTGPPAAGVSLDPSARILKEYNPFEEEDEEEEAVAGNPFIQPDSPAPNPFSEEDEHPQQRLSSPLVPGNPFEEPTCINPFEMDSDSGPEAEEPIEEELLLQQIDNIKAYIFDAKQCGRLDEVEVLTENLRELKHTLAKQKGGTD
Sequence of UniProt P35250 (P35250 whole entry, looked up): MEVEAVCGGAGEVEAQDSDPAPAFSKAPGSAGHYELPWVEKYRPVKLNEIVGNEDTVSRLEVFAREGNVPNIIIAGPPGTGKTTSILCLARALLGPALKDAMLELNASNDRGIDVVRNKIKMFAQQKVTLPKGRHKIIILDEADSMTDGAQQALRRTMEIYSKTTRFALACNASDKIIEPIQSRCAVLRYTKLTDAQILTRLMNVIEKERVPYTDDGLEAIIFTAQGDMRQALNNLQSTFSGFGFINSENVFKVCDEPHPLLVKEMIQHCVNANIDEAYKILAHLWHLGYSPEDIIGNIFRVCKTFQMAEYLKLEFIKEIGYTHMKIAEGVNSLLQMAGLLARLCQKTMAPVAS

Compound in one assay: O=C(O)c1ccc2c(c1)nc(Nc1cccc(Cl)c1)c1ccncc12 [silmitasertib]
Nature of the assay: log2 fold change, soluble protein after heating vs DMSO (PISA); higher = thermal stabilisation; K562 lysate, 10 uM; active = over 0.2 and 3.5 SD of the protein, either way, in both replicates (recomputed). A digest of the protocol: (§1)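 Dounce homogenisation of K562 pellets in PBS pH 7.4 with 1 mM MgCl2 produced a crude extract, used at 1 mg/mL protein. Exposure to 10 μM compound lasted 30 min, and aliquots were then heated for 3 min across 48°C-58°C, pooled and brought to 0.5% NP-40 at 4°C. The supernatant after 21,000xg for 90 min was quantified by TMTpro 16plex LC-MS/MS with channel sums equalised. Duplicate values are given as log-two fold change in thermal stability relative to solvent controls.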
Regarding RTN4IP1 (UniProt Q8WWV3), the log2 fold change was 0.165 (inactive).

In the case of SATB2 (UniProt Q9UPW6), the log2 fold change is 0.051 (inactive).

With RRAGA (UniProt Q7L523), the log2 fold change was 0.039 (inactive).

Regarding RFC2 (UniProt P35250), the log2 fold change was 0.043 (inactive).

Consider SASS6 (UniProt Q6UVJ0), for which the log2 fold change is 0.012 (inactive).

Consider SEC16A isoform 5 (UniProt O15027), for which the log2 fold change is 0.008 (inactive).

For SEH1L isoform 1 (UniProt Q96EE3), the log2 fold change was -0.02 (inactive).

With RECQL5 (UniProt O94762), the log2 fold change is -0.094 (inactive).

SAR1A (UniProt Q9NR31): the log2 fold change is -0.077 (inactive).

With RAP1GAP isoform 4 (UniProt P47736), the log2 fold change is -0.035 (inactive).

Take RNASEL (UniProt Q05823): the log2 fold change is 0.055 (inactive).

For the target RIOK3 (UniProt O14730), the log2 fold change is -0.017 (inactive).

As for RRM1 (UniProt P23921), the log2 fold change was 0.027 (inactive).

Turning to RBBP8 isoform 2 (UniProt Q99708), the log2 fold change was -0.13 (inactive).

Turning to REEP5 (UniProt Q00765), the log2 fold change was -0.025 (inactive).

As for RAB21 (UniProt Q9UL25), the log2 fold change was -0.021 (inactive).

For the target RDH14 (UniProt Q9HBH5), the log2 fold change is 0.044 (inactive).

With SDHA (UniProt P31040), the log2 fold change was -0.014 (inactive).

Turning to RABL3 (UniProt Q5HYI8), the log2 fold change was 0.445 (inactive).

As for RBMX (UniProt P38159), the log2 fold change was 0.048 (inactive).

Take RNASEH2B (UniProt Q5TBB1): the log2 fold change is 0.054 (inactive).

Consider RAC2 (UniProt P15153), for which the log2 fold change was 0.024 (inactive).

For RPS6KA3 (UniProt P51812), the log2 fold change is 0.362 (inactive).

Regarding RNF113A (UniProt O15541), the log2 fold change is -0.03 (inactive).

Take RCOR1 (UniProt Q9UKL0): the log2 fold change was -0.014 (inactive).

For RBM4 (UniProt Q9BWF3), the log2 fold change is 0.035 (inactive).

In the case of SBF1 isoform 4 (UniProt O95248), the log2 fold change is -0.046 (inactive).

As for RBSN (UniProt Q9H1K0), the log2 fold change is -0.032 (inactive).

RAPGEF2, A0A2R8YGD3: the log2 fold change was -0.007 (inactive).

For the target RBBP7 (UniProt Q16576), the log2 fold change is 0.033 (inactive).

As for S100A11 (UniProt P31949), the log2 fold change was -0.057 (inactive).

For the target RPN2 (UniProt P04844), the log2 fold change was 0.008 (inactive).

As to RXRB isoform 3 (UniProt P28702), the log2 fold change is 0.168 (inactive).

Compound in a further assay: O=C1NC(=O)C(c2cnc3ccccn23)=C1c1cn2c3c(cc(F)cc13)CN(C(=O)N1CCCCC1)CC2
The description is as above. In short, it runs like this: as §1
Take RTN4IP1 (UniProt Q8WWV3): the log2 fold change is 0.054 (inactive).

On to SATB2 (UniProt Q9UPW6), for which the log2 fold change was -0.024 (inactive).

With RRAGA (UniProt Q7L523), the log2 fold change is -0.015 (inactive).

Regarding RFC2 (UniProt P35250), the log2 fold change was -0.017 (inactive).

Take SASS6 (UniProt Q6UVJ0): the log2 fold change was 0.021 (inactive).

Regarding SEC16A isoform 5 (UniProt O15027), the log2 fold change is -0.029 (inactive).

Regarding SEH1L isoform 1 (UniProt Q96EE3), the log2 fold change is -0.008 (inactive).

As for RECQL5 (UniProt O94762), the log2 fold change was 0.03 (inactive).

With SAR1A (UniProt Q9NR31), the log2 fold change is -0.039 (inactive).

RAP1GAP isoform 4 (UniProt P47736): the log2 fold change is 0.022 (inactive).

Regarding RNASEL (UniProt Q05823), the log2 fold change is -0.021 (inactive).

Regarding RIOK3 (UniProt O14730), the log2 fold change was -0.024 (inactive).

In the case of RRM1 (UniProt P23921), the log2 fold change is -0.003 (inactive).

For RBBP8 isoform 2 (UniProt Q99708), the log2 fold change is -0.028 (inactive).

Take REEP5 (UniProt Q00765): the log2 fold change was 0.02 (inactive).

Consider RAB21 (UniProt Q9UL25), for which the log2 fold change is 0.029 (inactive).

Turning to RDH14 (UniProt Q9HBH5), the log2 fold change is 0.004 (inactive).

For SDHA (UniProt P31040), the log2 fold change is -0.028 (inactive).

RABL3 (UniProt Q5HYI8): the log2 fold change was -0.039 (inactive).

Take RBMX (UniProt P38159): the log2 fold change was -0.022 (inactive).

Turning to RNASEH2B (UniProt Q5TBB1), the log2 fold change is -0.064 (inactive).

On to RAC2 (UniProt P15153), for which the log2 fold change was 0.102 (inactive).

Take RPS6KA3 (UniProt P51812): the log2 fold change was 0.181 (inactive).

For RNF113A (UniProt O15541), the log2 fold change is -0.004 (inactive).

As for RCOR1 (UniProt Q9UKL0), the log2 fold change was -0.011 (inactive).

On to RBM4 (UniProt Q9BWF3), for which the log2 fold change is -0.097 (inactive).

SBF1 isoform 4 (UniProt O95248): the log2 fold change is 0.056 (inactive).

Consider RBSN (UniProt Q9H1K0), for which the log2 fold change is -0.026 (inactive).

With RAPGEF2, A0A2R8YGD3, the log2 fold change is 0.015 (inactive).

With RBBP7 (UniProt Q16576), the log2 fold change is -0.167 (inactive).

In the case of S100A11 (UniProt P31949), the log2 fold change is 0.046 (inactive).

Take RPN2 (UniProt P04844): the log2 fold change is -0.04 (inactive).

As to RXRB isoform 3 (UniProt P28702), the log2 fold change was 0.07 (inactive).

Compound in the next assay: c1cn2cc(-c3ccc4cn[nH]c4c3)nc(Nc3ccc(N4CCOCC4)cc3)c2n1 [entospletinib]
The description is as above. In short, it runs like this: as §1
Turning to RTN4IP1 (UniProt Q8WWV3), the log2 fold change was -0.01 (inactive).

Consider SATB2 (UniProt Q9UPW6), for which the log2 fold change is 0.036 (inactive).

As for RRAGA (UniProt Q7L523), the log2 fold change is 0.05 (inactive).

For RFC2 (UniProt P35250), the log2 fold change is 0.004 (inactive).

On to SASS6 (UniProt Q6UVJ0), for which the log2 fold change is 0.003 (inactive).

For SEC16A isoform 5 (UniProt O15027), the log2 fold change was -0.015 (inactive).

As for SEH1L isoform 1 (UniProt Q96EE3), the log2 fold change is -0.011 (inactive).

Consider RECQL5 (UniProt O94762), for which the log2 fold change was 0.024 (inactive).

SAR1A (UniProt Q9NR31): the log2 fold change is -0.089 (inactive).

Regarding RAP1GAP isoform 4 (UniProt P47736), the log2 fold change is -0.012 (inactive).

Regarding RNASEL (UniProt Q05823), the log2 fold change is -0.023 (inactive).

As for RIOK3 (UniProt O14730), the log2 fold change was -0.004 (inactive).

Regarding RRM1 (UniProt P23921), the log2 fold change was -0.013 (inactive).

For RBBP8 isoform 2 (UniProt Q99708), the log2 fold change was -0.002 (inactive).

On to REEP5 (UniProt Q00765), for which the log2 fold change is 0.015 (inactive).

Consider RAB21 (UniProt Q9UL25), for which the log2 fold change was 0.02 (inactive).

Turning to RDH14 (UniProt Q9HBH5), the log2 fold change is 0.026 (inactive).

SDHA (UniProt P31040): the log2 fold change is -0.006 (inactive).

For the target RABL3 (UniProt Q5HYI8), the log2 fold change was 0 (inactive).

On to RBMX (UniProt P38159), for which the log2 fold change is 0.008 (inactive).

RNASEH2B (UniProt Q5TBB1): the log2 fold change was 0.011 (inactive).

Turning to RAC2 (UniProt P15153), the log2 fold change is 0.024 (inactive).

With RPS6KA3 (UniProt P51812), the log2 fold change was -0.052 (inactive).

RNF113A (UniProt O15541): the log2 fold change is 0.02 (inactive).

As to RCOR1 (UniProt Q9UKL0), the log2 fold change is 0.009 (inactive).

For the target RBM4 (UniProt Q9BWF3), the log2 fold change is 0.001 (inactive).

Take SBF1 isoform 4 (UniProt O95248): the log2 fold change is 0.005 (inactive).

RBSN (UniProt Q9H1K0): the log2 fold change is -0.088 (inactive).

As for RAPGEF2, A0A2R8YGD3, the log2 fold change is -0.046 (inactive).

In the case of RBBP7 (UniProt Q16576), the log2 fold change was 0 (inactive).

As for S100A11 (UniProt P31949), the log2 fold change was -0.045 (inactive).

As to RPN2 (UniProt P04844), the log2 fold change is -0.009 (inactive).

As to RXRB isoform 3 (UniProt P28702), the log2 fold change is 0.006 (inactive).
